Assay outcomes (PubChem BioAssay)
Sampled rows, rich in hits. Any-hit rate of the full collection: about 10%.
G9a inh: qHTS Assay for Inhibitors of Histone Lysine Methyltransferase G9a | Potency, µM (highest dose often 102 µM), for the others: top-dose activity, negative = inhibition, usual class: inhibitors | AID 504332, 2011 | Histone-lysine N-methyltransferase EHMT2 (Homo sapiens), Q96KQ7 | hit rate 8.8% among 350,000 | G9a H3K9 monomethylation, AlphaScreen, 2 h; note: potency is the fitted concentration of half-maximal effect; % is set by controls: 0 for no effect and ±100 for the full control effect; nearly all actives have a fitted effect of over 75% in size
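G9a (20 nM) was preincubated 15 min with compound, then reacted 2 h at room temperature with 500 nM biotin-H3K9 peptide and 20 µM SAM. Monomethyl-H3K9 detected by AlphaScreen using anti-H3K9me1 antibody.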
CtBP-E1A inh: qHTS Assay for Inhibitors of the CtBP/E1A Interaction | AlphaScreen GST-E1A/His-CtBP binding, 1536-well; active compounds read low | activity change, % (test concentration not listed) | hit rate 0.49% among 340,000; in the data active = activity change below about -65%; inconclusive = mostly about -30% to -63%; note: % is set by controls: 0 for no effect and ±100 for the full control effect
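GST-E1A and His-tagged CtBP (125 nM each as 5X stock) were preincubated with pin-transferred compound for 2 h at 37 °C in the dark, then glutathione donor and nickel acceptor beads were added for 1 h before AlphaScreen reading.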
BAZ2B inh: qHTS Assay for Inhibitors of BAZ2B | AlphaScreen BAZ2B-H3K14Ac peptide displacement | AID 504333, 2011 | Potency, µM (titrated, usually from 114 µM), inactives show top-dose activity change, negative = inhibition, actives largely listed as inhibitors | hit rate 4.4% among 360,000; note: potency is the fitted concentration of half-maximal effect; % is set by controls: 0 for no effect and ±100 for the full control effect; nearly all actives have a fitted effect of over 60% in size
Target sequence (Q9UIF8 whole entry, looked up): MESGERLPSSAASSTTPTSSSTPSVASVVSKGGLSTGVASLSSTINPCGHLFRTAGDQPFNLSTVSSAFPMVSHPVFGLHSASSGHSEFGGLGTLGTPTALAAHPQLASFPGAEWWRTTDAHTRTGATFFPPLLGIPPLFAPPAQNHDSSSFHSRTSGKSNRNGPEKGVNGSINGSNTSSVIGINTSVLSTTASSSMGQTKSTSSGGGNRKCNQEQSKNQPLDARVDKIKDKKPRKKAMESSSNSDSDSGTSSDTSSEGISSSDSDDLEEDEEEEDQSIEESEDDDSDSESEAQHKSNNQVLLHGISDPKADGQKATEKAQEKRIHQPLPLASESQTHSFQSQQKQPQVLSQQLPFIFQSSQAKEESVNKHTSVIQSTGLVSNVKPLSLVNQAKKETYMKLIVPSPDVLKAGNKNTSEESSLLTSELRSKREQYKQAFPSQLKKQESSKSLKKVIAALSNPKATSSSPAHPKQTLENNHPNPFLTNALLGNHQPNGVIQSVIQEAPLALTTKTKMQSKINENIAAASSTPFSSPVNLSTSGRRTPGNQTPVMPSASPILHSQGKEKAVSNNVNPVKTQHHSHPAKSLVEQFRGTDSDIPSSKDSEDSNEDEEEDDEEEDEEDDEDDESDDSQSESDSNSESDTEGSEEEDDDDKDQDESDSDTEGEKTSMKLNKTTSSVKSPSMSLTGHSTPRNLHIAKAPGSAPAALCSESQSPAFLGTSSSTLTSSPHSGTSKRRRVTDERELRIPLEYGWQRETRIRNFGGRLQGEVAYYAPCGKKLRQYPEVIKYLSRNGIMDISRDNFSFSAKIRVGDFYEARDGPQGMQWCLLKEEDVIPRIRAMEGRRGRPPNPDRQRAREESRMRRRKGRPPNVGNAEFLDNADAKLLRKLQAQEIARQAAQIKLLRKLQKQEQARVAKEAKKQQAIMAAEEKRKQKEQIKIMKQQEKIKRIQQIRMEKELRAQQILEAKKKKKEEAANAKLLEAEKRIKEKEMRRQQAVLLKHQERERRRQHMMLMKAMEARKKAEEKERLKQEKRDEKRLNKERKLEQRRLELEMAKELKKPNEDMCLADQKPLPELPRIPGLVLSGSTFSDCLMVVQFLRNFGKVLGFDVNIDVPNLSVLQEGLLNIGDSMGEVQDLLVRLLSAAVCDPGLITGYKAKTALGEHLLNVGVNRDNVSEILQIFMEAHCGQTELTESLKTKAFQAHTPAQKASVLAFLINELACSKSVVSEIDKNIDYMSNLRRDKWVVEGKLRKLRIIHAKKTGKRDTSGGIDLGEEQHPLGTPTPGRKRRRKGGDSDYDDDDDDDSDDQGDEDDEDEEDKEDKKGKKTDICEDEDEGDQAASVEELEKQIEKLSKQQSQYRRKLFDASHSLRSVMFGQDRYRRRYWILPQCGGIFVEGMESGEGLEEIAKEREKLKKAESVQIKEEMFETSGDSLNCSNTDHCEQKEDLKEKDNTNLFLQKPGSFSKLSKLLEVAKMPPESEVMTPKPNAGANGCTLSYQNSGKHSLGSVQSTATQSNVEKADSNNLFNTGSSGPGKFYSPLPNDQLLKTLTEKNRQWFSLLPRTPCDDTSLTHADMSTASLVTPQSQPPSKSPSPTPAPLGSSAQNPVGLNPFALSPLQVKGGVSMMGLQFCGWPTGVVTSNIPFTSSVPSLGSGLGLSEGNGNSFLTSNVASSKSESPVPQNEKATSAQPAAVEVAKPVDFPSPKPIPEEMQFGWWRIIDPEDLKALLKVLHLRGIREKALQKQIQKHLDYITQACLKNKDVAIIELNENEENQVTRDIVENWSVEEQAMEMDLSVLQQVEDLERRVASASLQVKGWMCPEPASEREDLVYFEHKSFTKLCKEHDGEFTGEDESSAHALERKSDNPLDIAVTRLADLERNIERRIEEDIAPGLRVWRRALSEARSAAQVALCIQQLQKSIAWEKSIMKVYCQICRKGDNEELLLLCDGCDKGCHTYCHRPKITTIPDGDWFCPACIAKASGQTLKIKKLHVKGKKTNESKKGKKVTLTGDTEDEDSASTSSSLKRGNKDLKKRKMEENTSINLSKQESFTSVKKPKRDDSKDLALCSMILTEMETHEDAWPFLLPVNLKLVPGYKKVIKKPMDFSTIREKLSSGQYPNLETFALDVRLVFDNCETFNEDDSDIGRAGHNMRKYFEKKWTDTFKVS
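In this displacement format the biotinylated H3(5-23) peptide acetylated at Lys14 serves as ligand at 50 nM, with BAZ2B at 50 nM in PBS pH 7.4 containing 0.01% Tween-20. Donor and acceptor beads are 10 ug/mL final.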
HP1b chromo inh: HTS for Inhibitors of HP1-beta Chromodomain Interactions with Methylated Histone Tails. Chromobox protein homolog 1 (Homo sapiens), P83916. hit rate 0.56% among 390,000. Potency, µM (series often up to 114 µM), without a hit: at the top dose activity change, negative = inhibition, usual class: inhibitors. AlphaScreen HP1-beta / biotin-H3K9me3 peptide binding; note: potency is the fitted concentration of half-maximal effect; nearly all actives have a fitted effect of over 70% in size
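Compound inhibition of the preformed complex between 50 nM HP1-beta and 50 nM biotinylated H3K9me3 peptide was read by AlphaScreen. Buffer was PBS pH 7.4 with 0.01% Tween-20. Incubations ran 30 min at room temperature, with 10 ug/mL donor/acceptor beads.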
JMJD2A Tudor inh: qHTS Assay for Inhibitors of JMJD2A-Tudor Domain; Lysine-specific demethylase 4A (Homo sapiens), O75164; hit rate 4.4% among 390,000; AlphaScreen JMJD2A-Tudor / H3K4me3 peptide binding; Potency, µM (doses to about 114 µM), without a hit: top-dose activity change, negative = inhibition, usual class: inhibitors; note: potency is the fitted concentration of half-maximal effect; % is set by controls: 0 for no effect and ±100 for the full control effect; nearly all actives have a fitted effect of over 50% in size
Six1-Eya2 blk: qHTS Assay for Inhibitors of the Six1/Eya2 Interaction | AlphaScreen GST-Six1/His-Eya2 binding, biochemical; active compounds read low | activity change, % (no concentration beside the values) | hit rate 0.56% among 360,000 | AID 651725, 2012; in the data active = activity change below about -65%; inconclusive = mostly about -30% to -63%; note: % is set by controls: 0 for no effect and ±100 for the full control effect
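AlphaScreen with GST-Six1 and His-Eya2 (5X mix: 250 nM and 500 nM), glutathione donor and nickel acceptor beads; buffer 50 mM Tris pH 8.0, 300 mM NaCl, 1 mM TCEP; 1 h at 37 C in the dark.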
An asterisk follows results filed as active; ! = repeats disagree; [ ] = another dose, or the depositor's remark. Unless noted, calls come from the whole dose curve; as a rule, active = well fitted inhibition curve with a large enough effect; inconclusive = small, poorly fitted or top-dose-only effect; inactive = no such curve, though single readings can be large or run the other way.

What do the screens show for `COc1ccc2c3c(c(=O)oc2c1)C1O[C@](c2ccsc2)(Cc2cc(C#N)ccc21)O3`?
G9a inh: inconclusive; BAZ2B inh: 12.6µM*

How did O=C(COC(=O)c1ccc2ncsc2c1)Nc1cc(Cl)ccc1F do in these assays?
G9a inh: -30.8%; CtBP-E1A inh: 0.6; BAZ2B inh: -5.1%; HP1b chromo inh: 33.6%; JMJD2A Tudor inh: -2.0%; Six1-Eya2 blk: -1.4

What do the screens show for `COc1ccc(C2CC(c3ccccc3)=NN2C(=O)COC(=O)c2cccc(N)c2)cc1` (stereo not given)?
HP1b chromo inh: -3.5%; JMJD2A Tudor inh: inconclusive; Six1-Eya2 blk: -17.9

How did COc1ccc(NC2=C(C)C(=O)CC2)cc1 do in these assays?
G9a inh: 1.6%[2.33 µM]; CtBP-E1A inh: -2.9; BAZ2B inh: 56.2µM*; HP1b chromo inh: 40.9%; JMJD2A Tudor inh: 2.6%; Six1-Eya2 blk: -1.5

How did Cc1cc2c(c(=O)n1Cc1ccccn1)C(c1ccc3c(c1)OCO3)C(C#N)=C(N)O2 (stereo not given) do in these assays?
G9a inh: 7.6%[12.7 µM]; CtBP-E1A inh: 0.0; BAZ2B inh: -18.2%; HP1b chromo inh: 53.9%; JMJD2A Tudor inh: -18.0%; Six1-Eya2 blk: 17.8

How did N=C1/C(=C\c2ccc(-c3ccc(C(=O)O)cc3)o2)C(=O)N=C2SC=C(c3ccccc3)N12 do in these assays?
CtBP-E1A inh: -13.6; BAZ2B inh: 4.47µM*; HP1b chromo inh: 15.8µM*; JMJD2A Tudor inh: 14.1µM*; Six1-Eya2 blk: -6.8

Results for O=C(NCc1ccccc1)c1cccc(N2CCCS2(=O)=O)c1 ?
G9a inh: 2.2%[59 µM]; BAZ2B inh: -3.5%; HP1b chromo inh: 39.8%; JMJD2A Tudor inh: -8.8%

What do the screens show for `CC(=O)C1=C(O)C(=O)N(c2ccc(F)cc2)C1c1ccc(C)cc1` (stereo not given)?
G9a inh: -0.2%[0.501 µM]; CtBP-E1A inh: 3.3; BAZ2B inh: -28.0%; HP1b chromo inh: 21.4%; JMJD2A Tudor inh: -15.8%; Six1-Eya2 blk: 1.7

How did COc1ccc(-c2csc(NC(=O)CS(=O)(=O)c3ccccc3)n2)cc1OC do in these assays?
CtBP-E1A inh: 0.6; Six1-Eya2 blk: -14.0

Results for COCc1c(Br)c(C)nc(OCC(=O)N/N=C/c2ccco2)c1C#N ?
G9a inh: inconclusive; CtBP-E1A inh: 1.1; BAZ2B inh: 89.1µM*; HP1b chromo inh: 26.5%; JMJD2A Tudor inh: -26.8%; Six1-Eya2 blk: -6.7

How did CC(=O)c1ccc(NS(=O)(=O)c2ccc(Br)s2)cc1 do in these assays?
G9a inh: 0.7%[59 µM]; BAZ2B inh: 0.4%; HP1b chromo inh: 43.0%; JMJD2A Tudor inh: 3.1%

What do the screens show for `CC(=O)NC1C(=O)SC1(C)C` (stereo not given)?
G9a inh: 28.2µM*; BAZ2B inh: -9.8%

Results for Cc1ccsc1C=Nc1ccc(O)cc1 ?
G9a inh: 12.6µM*; CtBP-E1A inh: inconclusive; BAZ2B inh: 39.8µM*; HP1b chromo inh: inconclusive; JMJD2A Tudor inh: 79.4µM*; Six1-Eya2 blk: inconclusive

How did COc1ccccc1N(CC(=O)Nc1ccc2c(c1)OCO2)S(=O)(=O)c1ccc(C)cc1 do in these assays?
G9a inh: -45.7%[59 µM]; BAZ2B inh: inconclusive; HP1b chromo inh: 2.7%; JMJD2A Tudor inh: -26.0%

How did CCOC(=O)CN1NC2(CCCCC2)NC1=S do in these assays?
G9a inh: inconclusive; CtBP-E1A inh: 6.6; BAZ2B inh: -5.6%; HP1b chromo inh: -19.8%; JMJD2A Tudor inh: 17.8µM*; Six1-Eya2 blk: 4.8

What do the screens show for `CCOC(=O)C[n+]1c(C)sc2ccc(OC)cc21`?
G9a inh: 1.26µM*; CtBP-E1A inh: -16.5; BAZ2B inh: inconclusive; HP1b chromo inh: inconclusive; JMJD2A Tudor inh: 50.1µM*; Six1-Eya2 blk: -19.4

How did O=C1C(C2=NC(C(=O)O)C3C(=O)N(c4ccccc4)C(=O)C23)=C(O)c2ccccc21 (stereo not given) do in these assays?
G9a inh: inconclusive; CtBP-E1A inh: -0.5; BAZ2B inh: -22.2%; HP1b chromo inh: 1.9%; JMJD2A Tudor inh: 15.8µM*; Six1-Eya2 blk: 11.6

Results for CCOC(=O)N1CCN(C2CCCN(C(=O)c3ccccc3N(C)C)C2)CC1 (stereo not given) ?
G9a inh: 43.3%; CtBP-E1A inh: -5.2; BAZ2B inh: 1.1%; HP1b chromo inh: 7.4%; JMJD2A Tudor inh: -4.4%; Six1-Eya2 blk: -3.1

How did O=C(NCC1CCCO1)c1sc(=S)n2c1[nH]c(=O)c1ccc(C(=O)N3CCCCC3)cc12 (stereo not given) do in these assays?
G9a inh: 44.7µM*; CtBP-E1A inh: inconclusive; BAZ2B inh: inconclusive; HP1b chromo inh: -23.9%; JMJD2A Tudor inh: inconclusive; Six1-Eya2 blk: -28.2

How did O=C(CSc1oc(-c2ccccc2)nc1S(=O)(=O)c1ccccc1)NCC1CCCO1 (stereo not given) do in these assays?
G9a inh: -10.2%; CtBP-E1A inh: -0.5; BAZ2B inh: -15.9%; HP1b chromo inh: 16.0%; JMJD2A Tudor inh: -18.1%; Six1-Eya2 blk: 3.7

Results for CCOC(=O)/C=C/C(=O)Nc1cc(S(=O)(=O)Nc2ccc(OC)cc2)ccc1N1CCOCC1 ?
G9a inh: 44.7µM*; CtBP-E1A inh: -2.1; BAZ2B inh: 7.9%; HP1b chromo inh: 24.4%; JMJD2A Tudor inh: -17.2%; Six1-Eya2 blk: 5.0

Results for C#CCOCCOCCOCCNc1nc(N2CCN(C(=O)[C@H](CCCCN)n3cc([C@@H](N)[C@H](C)CC)nn3)CC2)nc(N2CCN(C(=O)[C@H](CCCCN)n3cc([C@@H](N)CC(N)=O)nn3)CC2)n1 ?
CtBP-E1A inh: -5.0; HP1b chromo inh: 77.6%; JMJD2A Tudor inh: -26.4%; Six1-Eya2 blk: -11.2

How did COc1ccc(NS(=O)(=O)c2ccc(C)c(C(=O)NCCCn3ccnc3)c2)cc1 do in these assays?
CtBP-E1A inh: 0.5; Six1-Eya2 blk: -1.3

Results for CN[C@H]1C[C@H]2c3cc(N4CCN(C)CC4)ccc3CCN2C(=O)[C@H]1[C@H](C)O ?
CtBP-E1A inh: -10.2; Six1-Eya2 blk: 1.0

How did Oc1ccc2ccccc2c1/C=N/Nc1ccccc1 do in these assays?
G9a inh: 7.08µM*; CtBP-E1A inh: 10.7; BAZ2B inh: -34.7%; HP1b chromo inh: -56.7%; JMJD2A Tudor inh: 50.1µM*; Six1-Eya2 blk: -2.4

What do the screens show for `O=C(NNC(=O)c1ccccc1[N+](=O)[O-])c1csc(N2CCOCC2)n1`?
G9a inh: -4.8%[0.501 µM]; CtBP-E1A inh: 6.0; BAZ2B inh: 0.1%; HP1b chromo inh: 45.9%; JMJD2A Tudor inh: -6.2%; Six1-Eya2 blk: 0.2
